Source: PubChem BioAssay (Sanford-Burnham Center for Chemical Genomics)
Only some compounds are listed: those with a hit (about 31% of all), similar ones and a draw of the others.
CYP2C19 activ – cytochrome P450 2C19 (human) activation. activation factor at 5 µM. P33261. 96,000 tested, under 10 active. recombinant CYP2C19, luciferin-H EGE luminescence; hits give high values; 0 = fully inhibited enzyme, 1 = untreated enzyme;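 active = activation factor of at least 2 at 5 µM in the primary screen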;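 also: 0 = wells with 2.5 mM tranylcypromine and 1 = vehicle-only wells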
Target sequence (P33261 whole entry, looked up): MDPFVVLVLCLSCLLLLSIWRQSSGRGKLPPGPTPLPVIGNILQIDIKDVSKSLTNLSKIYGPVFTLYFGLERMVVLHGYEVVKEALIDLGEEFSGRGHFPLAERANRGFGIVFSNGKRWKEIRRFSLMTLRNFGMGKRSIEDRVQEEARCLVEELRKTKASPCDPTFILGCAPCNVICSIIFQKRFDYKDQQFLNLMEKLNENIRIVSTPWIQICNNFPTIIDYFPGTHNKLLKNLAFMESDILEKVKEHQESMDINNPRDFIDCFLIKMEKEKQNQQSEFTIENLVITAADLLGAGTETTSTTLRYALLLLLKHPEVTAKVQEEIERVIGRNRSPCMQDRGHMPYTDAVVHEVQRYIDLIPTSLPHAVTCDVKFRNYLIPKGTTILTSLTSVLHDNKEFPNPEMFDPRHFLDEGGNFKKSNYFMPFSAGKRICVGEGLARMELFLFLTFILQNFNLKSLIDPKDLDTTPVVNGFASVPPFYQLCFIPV
CYP2C9 activ – increases human cytochrome P450 2C9 activity; P11712; recombinant CYP2C9, luciferin-H conversion, luminescence; hits give high values; factor 1 = untreated enzyme, 0 = blocked; activation factor at 5 µM; 1.4% of 96,000 active;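 active = activation factor of 2 or more for CYP2C9 at a 5 µM dose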;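 also: 0 = sulfaphenazole-blocked wells and 1 = vehicle-only wells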
CYP2C9 inhib – blocks human cytochrome P450 2C9. P11712. CYP2C9 Supersomes, luciferin-H conversion, luminescence. inhibition, % at 5 µM. 20% of 96,000 active;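 active = blocking of liver enzyme CYP2C9 beyond about 50% at 5 µM, limit read from the data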
CYP2C19 inhib – blocks human cytochrome P450 2C19; CYP2C19 Supersomes, luciferin-H EGE luminescence, 30 min; inhibition, % at 5 µM; 21% of 96,000 active; AID 778;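 active = CYP2C19 inhibition above a set limit at 5 µM in the primary screen, cut at about 50% in these data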;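 also: plate controls were negative control wells for no effect and 2.5 mM tranylcypromine positive control for full effect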
PLAP activator – activators of human placental alkaline phosphatase; P05187; purified PLAP enzyme, luminescent substrate read-out; hits give high values; activation fold at 20 µM; 1.2% of 96,000 active; AID 696; in the data active = activation fold above about 2
Numbers without * were called inactive; . = no result given.

SMILES	CYP2C19 activ	CYP2C9 activ	CYP2C9 inhib	CYP2C19 inhib	PLAP activator
COc1cc(OC)cc(-c2nnc(SCC(=O)N3CCCC3)o2)c1	1	1.2	-22	3	0.8
CCNc1ccc(C(=O)OCC)cc1NC(=O)c1cccc(S(=O)(=O)N2CCOCC2)c1	0.6	0.4	58*	45	1
CCc1ccc(C(=O)CC2(O)C(=O)N(CN3CCOCC3)c3ccccc32)cc1 (configuration not stated)	0.7	1.1	-7	25	1
N#Cc1c(NC(=O)c2ccc(Cn3cc(Br)cn3)o2)sc2c1CCCCC2	1.1	1.2	-25	-7	0.9
COC(=O)C1=C(C)NC(=O)/C1=C\c1cccs1	0.7	0.4	57*	26	0.7
Cc1ccc(-c2nn(-c3cc(Cl)ccc3[N+](=O)[O-])c(=O)c3ccccc23)cc1	0.5	0.7	31	51*	1
COCCn1nnnc1C(c1ccc2ncccc2c1)N1CCN(c2ccccc2F)CC1 (configuration not stated)	1	0.8	23	3	1.4
COc1ccc(Nc2nc(N)nc(CN3CCc4ccccc4C3)n2)cc1	0.6	0.4	56*	38	1.6
Cc1nnsc1C(=O)NNS(=O)(=O)c1ccccc1	1.1	1	4	-13	1.1
COc1ccc(N2CCN(S(=O)(=O)c3cccc(C(F)(F)F)c3)CC2)cc1	0.4	0.8	16	61*	0.9
CCOC(=O)c1nn(-c2ccc(C)cc2)c(C)c1C(C)=O	0.1	1	1	88*	1.3
CC(=O)NCCc1nc2ccccc2n1Cc1ccccc1	0.4	0.8	17	59*	1.5
Cc1sc2nc(C(C)C)nc(SCC(=O)NCc3ccco3)c2c1C	0.2	0.2	82*	78*	1.4
O=C(O)CN1C(=O)CSc2ccccc21	1	0.8	16	-1	1
O=S(=O)(c1ccc2c(c1)OCCO2)N1CCC(c2nc3ccccc3[nH]2)CC1	0.4	1.6	-57	63*	1.1
O=C(Nc1ccccc1Cc1ccccc1)C1CC(=O)N(c2ccc3c(c2)OCCO3)C1 (configuration not stated)	0.4	0.2	76*	64*	1.8
COC(=O)NCCOc1nc(N(C)C)nc(N(C)C)n1	1	1	-2	0	1.3
CCSC(=Nc1ccccc1)C1=C(O)COC1=O	1	0.9	5	1	0.9
COc1cccc(-c2csc3nc[nH]c(=O)c23)c1	0.4	0.9	8	59*	0.8
CCOC(=O)c1[nH]c(C)c(/C(O)=C2\C(=O)C(=O)N(CCCN(C)C)C2c2ccncc2)c1C (configuration not stated)	1.1	1.1	-6	-7	1
CC1Oc2ccccc2N(CC(=O)c2ccccc2)C1=O (configuration not stated)	0.5	0.8	19	46	0.9
COc1cc2nc(CN(C)Cc3nc4ccccc4c(=O)[nH]3)[nH]c(=O)c2cc1OC	1.1	0.7	30	-8	.
O=S(=O)(Nc1cccc(-c2nc3cccnc3s2)c1)c1ccc2c(c1)OCCO2	1	0.2	85*	3	1.2
COc1cc2c(cc1OC)C(c1cccs1)N(C(=O)C(C)C)CC2 (configuration not stated)	0.4	0.6	44	63*	1.1
O=C(CCc1ccc(S(=O)(=O)N2CCOCC2)cc1)NCCc1ccccn1	0.9	0.8	20	6	1
SMILES	CYP2C19 activ	CYP2C9 activ	CYP2C9 inhib	CYP2C19 inhib	PLAP activator
Cc1cc(N2CCOCC2)c2c(N)c(Br)cc(C)c2n1	1.1	0.9	11	-7	2*
CC12CCC(c3c(C(=O)Nc4nccs4)nn(-c4ccccc4)c31)C2(C)C (configuration not stated)	0.5	0.3	74*	50	2*
COC(=O)c1ccc(CSc2nc3c(c(=O)n2-c2ccc(C)cc2)SCC3)o1	0.4	0.1	93*	65*	1.4
Cc1noc2ncnc(Sc3ccccc3Cl)c12	0	0.3	68*	100*	1.2
COc1ccc(OC(C)C(=O)N2CCC(C)CC2)cc1 (configuration not stated)	0.8	1	0	16	0.9
Clc1ccc(-n2ncc3c(NCCCn4ccnc4)ncnc32)cc1	0.1	0.1	93*	95*	1.3
COC(=O)c1ccc2c(=O)n(NC(=O)C(c3ccccc3)c3ccccc3)c(=S)[nH]c2c1	1	0.4	62*	1	1.7
CCOC(=O)c1c(NC(=O)CSc2nnc(-c3cccnc3)o2)sc(C(C)=O)c1C	0.9	0.3	65*	14	1.1
CN(CC(=O)NCc1ccc2c(c1)OCO2)S(=O)(=O)c1ccc(Br)s1	0.3	0.1	89*	70*	0.8
CCOC(=O)COc1ccc(S(=O)(=O)N2CCN(c3ccc(F)cc3)CC2)cc1	0.8	0.5	50*	22	0.9
CCn1c(C)c(CCC(=O)O)c(=O)n2nc(-c3ccccc3OC)cc12	0.9	0.7	31	9	1.2
CCN1CCN(Cc2cc(=O)oc3cc4c(cc23)CCC4)CC1	0.6	0.8	18	38	1.4
COC(=O)CSc1cc(SCC(=O)OC)c(C#N)c(SCC(=O)OC)c1	0.6	0.5	52*	38	1
O=C1OCCC1Sc1nnc(-c2ccc(Br)cc2)o1 (configuration not stated)	0.4	1	5	62*	0.9
C=CCc1ccc(OCCOCCNCCCC)c(OC)c1	0.6	1.1	-8	38	1.6
COc1ccc(NC(=O)C(C)N2c3cccc4cccc(c34)S2(=O)=O)cc1 (configuration not stated)	0.3	0.5	50	67*	0.7
CCOc1ccc(CC2CC(=O)NC2=O)cc1 (configuration not stated)	0.9	1	-4	11	0.9
c1ccc(COc2ccc(Oc3nc(N4CCCCC4)nc(N4CCOCC4)n3)nn2)cc1	0.1	0.4	59*	88*	1.5
Cc1ccc(N(Cc2cc(=O)[nH]c3ccccc23)C(=O)c2ccco2)cc1	1	0.7	30	0	1.2
CCO/C=N/c1c(C#N)c2c(c(=S)n1C)COC(C)(C)C2	0.3	0.5	49	66*	1.1
CC(C)(C)NC(=O)Cn1c(=O)oc2cc(S(=O)(=O)N3CCc4ccccc43)ccc21	0.9	0.5	47	8	1.3
